# Test results taken from the supplement of paper PMC4466140.
# Key:
# Test in all cases: SPOT peptide array binding signal intensity (averaged, normalized) (arbitrary units (background-subtracted, floor 0; scale differs between SH3 domains)); higher = stronger binding of the SH3 domain to the peptide
# AgAbp1 = target: AgAbp1
# Outline: (§1)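 GST-fused SH3 domains from four yeast species were expressed in E. coli BL21(DE3), purified on glutathione Sepharose and incubated at 10 μg/ml overnight at 4°C in TBS-based blocking buffer on cellulose membranes carrying synthetic 15-mer peptides, with cysteines replaced by serines. Bound protein was detected with anti-GST antibody, an HRP anti-mouse secondary and luminol, then imaged and quantified with Genespotter. Binding signal is the normalized, background-subtracted spot intensity averaged over replicates, in arbitrary units that differ between domains.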
# AgBbc1 = target: AgBbc1
# Outline: as §1
# AgBem1-D1 = target: AgBem1-D1
# Outline: as §1
# AgBzz1-D1 = target: AgBzz1-D1
# Outline: as §1
# AgBzz1-D2 = target: AgBzz1-D2
# Outline: as §1
# AgCyk3 = target: AgCyk3
# Outline: as §1
# AgFus1 = target: AgFus1
# Outline: as §1
# AgHof1 = target: AgHof1
# Outline: as §1
# AgHse1 = target: AgHse1
# Outline: as §1
# AgLsb1 = target: AgLsb1
# Outline: as §1
# AgLsb4 = target: AgLsb4
# Outline: as §1
# AgMyo5 = target: AgMyo5
# Outline: as §1
# AgNbp2 = target: AgNbp2
# Outline: as §1
# AgRvs167 = target: AgRvs167
# Outline: as §1
# AgSho1 = target: AgSho1
# Outline: as §1
# AgSla1-D1-D2 = target: AgSla1-D1-D2
# Outline: as §1
# AgSla1-D3 = target: AgSla1-D3
# Outline: as §1
# CaAbp1-D1 = target: CaAbp1-D1
# Outline: as §1
# CaAbp1-D2 = target: CaAbp1-D2
# Outline: as §1
# CaBbc1 = target: CaBbc1
# Outline: as §1
# CaBem1-D1 = target: CaBem1-D1
# Outline: as §1
# CaBzz1-D1 = target: CaBzz1-D1
# Outline: as §1
# CaBzz1-D2 = target: CaBzz1-D2
# Outline: as §1
# CaCyk3 = target: CaCyk3
# Outline: as §1
# CaFus1 = target: CaFus1
# Outline: as §1
# CaHof1 = target: CaHof1
# Outline: as §1
# CaHse1 = target: CaHse1
# Outline: as §1
# CaLsb1 = target: CaLsb1
# Outline: as §1
# CaLsb4 = target: CaLsb4
# Outline: as §1
# CaMyo5 = target: CaMyo5
# Outline: as §1
# CaNbp2 = target: CaNbp2
# Outline: as §1
# CaRvs167 = target: CaRvs167
# Outline: as §1
# CaRvs167-3 = target: CaRvs167-3
# Outline: as §1
# CaSho1 = target: CaSho1
# Outline: as §1
# CaSla1-D1-D2 = target: CaSla1-D1-D2
# Outline: as §1
# CaSla1-D3 = target: CaSla1-D3
# Outline: as §1
# ScAbp1 = target: ScAbp1
# Outline: as §1
# ScBbc1 = target: ScBbc1
# Outline: as §1
# ScBem1-D1 = target: ScBem1-D1
# Outline: as §1
# ScBzz1-D1 = target: ScBzz1-D1
# Outline: as §1
# ScBzz1-D2 = target: ScBzz1-D2
# Outline: as §1
# ScCyk3 = target: ScCyk3
# Outline: as §1
# ScFus1 = target: ScFus1
# Outline: as §1
# ScHof1 = target: ScHof1
# Outline: as §1
# ScHse1 = target: ScHse1
# Outline: as §1
# ScLsb1 = target: ScLsb1
# Outline: as §1
# ScLsb2 = target: ScLsb2
# Outline: as §1
# ScLsb3 = target: ScLsb3
# Outline: as §1
# ScLsb4 = target: ScLsb4
# Outline: as §1
# ScMyo3 = target: ScMyo3
# Outline: as §1
# ScMyo5 = target: ScMyo5
# Outline: as §1
# ScNbp2 = target: ScNbp2
# Outline: as §1
# ScPex13 = target: ScPex13
# Outline: as §1
# ScRvs167 = target: ScRvs167
# Outline: as §1
# ScSho1 = target: ScSho1
# Outline: as §1
# ScSla1-D1-D2 = target: ScSla1-D1-D2
# Outline: as §1
# ScSla1-D3 = target: ScSla1-D3
# Outline: as §1
# SpAbp1-D1 = target: SpAbp1-D1
# Outline: as §1
# SpBbc1 = target: SpBbc1
# Outline: as §1
# SpBzz1-D1 = target: SpBzz1-D1
# Outline: as §1
# SpBzz1-D2 = target: SpBzz1-D2
# Outline: as §1
# SpCyk3 = target: SpCyk3
# Outline: as §1
# SpHof1 = target: SpHof1
# Outline: as §1
# SpHof1-2 = target: SpHof1-2
# Outline: as §1
# SpHof1-3 = target: SpHof1-3
# Outline: as §1
# SpHse1 = target: SpHse1
# Outline: as §1
# SpLsb1 = target: SpLsb1
# Outline: as §1
# SpLsb4 = target: SpLsb4
# Outline: as §1
# SpMyo1 = target: SpMyo1
# Outline: as §1
# SpNbp2 = target: SpNbp2
# Outline: as §1
# SpPex13 = target: SpPex13
# Outline: as §1
# SpRvs167 = target: SpRvs167
# Outline: as §1
# SpSla1-D1-D2 = target: SpSla1-D1-D2
# Outline: as §1
# SpSla1-D3 = target: SpSla1-D3
# Outline: as §1
binder,measurement,setting,value
PKRRAPPPVPKKPSS,SPOT peptide array binding signal intensity,AgAbp1,5860
same,SPOT peptide array binding signal intensity,AgBbc1,1440
same,SPOT peptide array binding signal intensity,AgBem1-D1,221
same,SPOT peptide array binding signal intensity,AgBzz1-D1,2030
same,SPOT peptide array binding signal intensity,AgBzz1-D2,987
same,SPOT peptide array binding signal intensity,AgCyk3,1
same,SPOT peptide array binding signal intensity,AgFus1,21.5
same,SPOT peptide array binding signal intensity,AgHof1,530
same,SPOT peptide array binding signal intensity,AgHse1,122
same,SPOT peptide array binding signal intensity,AgLsb1,784
same,SPOT peptide array binding signal intensity,AgLsb4,158
same,SPOT peptide array binding signal intensity,AgMyo5,73.5
same,SPOT peptide array binding signal intensity,AgNbp2,5620
same,SPOT peptide array binding signal intensity,AgRvs167,100
same,SPOT peptide array binding signal intensity,AgSho1,479
same,SPOT peptide array binding signal intensity,AgSla1-D1-D2,96
same,SPOT peptide array binding signal intensity,AgSla1-D3,856
same,SPOT peptide array binding signal intensity,CaAbp1-D1,2910
same,SPOT peptide array binding signal intensity,CaAbp1-D2,5120
same,SPOT peptide array binding signal intensity,CaBbc1,1940
same,SPOT peptide array binding signal intensity,CaBem1-D1,110
same,SPOT peptide array binding signal intensity,CaBzz1-D1,6700
same,SPOT peptide array binding signal intensity,CaBzz1-D2,5750
same,SPOT peptide array binding signal intensity,CaCyk3,142
same,SPOT peptide array binding signal intensity,CaFus1,188
same,SPOT peptide array binding signal intensity,CaHof1,0.5
same,SPOT peptide array binding signal intensity,CaHse1,788
same,SPOT peptide array binding signal intensity,CaLsb1,0.5
same,SPOT peptide array binding signal intensity,CaLsb4,2470
same,SPOT peptide array binding signal intensity,CaMyo5,2
same,SPOT peptide array binding signal intensity,CaNbp2,3070
same,SPOT peptide array binding signal intensity,CaRvs167,104
same,SPOT peptide array binding signal intensity,CaRvs167-3,7.5
same,SPOT peptide array binding signal intensity,CaSho1,93
same,SPOT peptide array binding signal intensity,CaSla1-D1-D2,3270
same,SPOT peptide array binding signal intensity,CaSla1-D3,1040
same,SPOT peptide array binding signal intensity,ScAbp1,3020
same,SPOT peptide array binding signal intensity,ScBbc1,651
same,SPOT peptide array binding signal intensity,ScBem1-D1,40
same,SPOT peptide array binding signal intensity,ScBzz1-D1,2560
same,SPOT peptide array binding signal intensity,ScBzz1-D2,83.5
same,SPOT peptide array binding signal intensity,ScCyk3,6
same,SPOT peptide array binding signal intensity,ScFus1,14
same,SPOT peptide array binding signal intensity,ScHof1,≤ 0
same,SPOT peptide array binding signal intensity,ScHse1,326
same,SPOT peptide array binding signal intensity,ScLsb1,488
same,SPOT peptide array binding signal intensity,ScLsb2,800
same,SPOT peptide array binding signal intensity,ScLsb3,4240
same,SPOT peptide array binding signal intensity,ScLsb4,78.5
same,SPOT peptide array binding signal intensity,ScMyo3,865
same,SPOT peptide array binding signal intensity,ScMyo5,436
same,SPOT peptide array binding signal intensity,ScNbp2,5110
same,SPOT peptide array binding signal intensity,ScPex13,560
same,SPOT peptide array binding signal intensity,ScRvs167,1250
same,SPOT peptide array binding signal intensity,ScSho1,1580
same,SPOT peptide array binding signal intensity,ScSla1-D1-D2,3720
same,SPOT peptide array binding signal intensity,ScSla1-D3,1510
same,SPOT peptide array binding signal intensity,SpAbp1-D1,1910
same,SPOT peptide array binding signal intensity,SpBbc1,144
same,SPOT peptide array binding signal intensity,SpBzz1-D1,2040
RRSKSLPTTPGIRSG,SPOT peptide array binding signal intensity,AgAbp1,744
same,SPOT peptide array binding signal intensity,AgBbc1,104
same,SPOT peptide array binding signal intensity,AgBem1-D1,348
same,SPOT peptide array binding signal intensity,AgBzz1-D1,45
same,SPOT peptide array binding signal intensity,AgBzz1-D2,43
same,SPOT peptide array binding signal intensity,AgCyk3,4
same,SPOT peptide array binding signal intensity,AgFus1,120
same,SPOT peptide array binding signal intensity,AgHof1,158
same,SPOT peptide array binding signal intensity,AgHse1,816
same,SPOT peptide array binding signal intensity,AgLsb1,50.8
same,SPOT peptide array binding signal intensity,AgLsb4,128
same,SPOT peptide array binding signal intensity,AgMyo5,≤ 0
same,SPOT peptide array binding signal intensity,AgNbp2,213
same,SPOT peptide array binding signal intensity,AgRvs167,2.33
same,SPOT peptide array binding signal intensity,AgSho1,4520
same,SPOT peptide array binding signal intensity,AgSla1-D1-D2,469
same,SPOT peptide array binding signal intensity,AgSla1-D3,1.75
same,SPOT peptide array binding signal intensity,CaAbp1-D1,1220
same,SPOT peptide array binding signal intensity,CaAbp1-D2,1180
same,SPOT peptide array binding signal intensity,CaBbc1,216
same,SPOT peptide array binding signal intensity,CaBem1-D1,54
same,SPOT peptide array binding signal intensity,CaBzz1-D1,292
same,SPOT peptide array binding signal intensity,CaBzz1-D2,115
same,SPOT peptide array binding signal intensity,CaCyk3,17
same,SPOT peptide array binding signal intensity,CaFus1,450
same,SPOT peptide array binding signal intensity,CaHof1,≤ 0
same,SPOT peptide array binding signal intensity,CaHse1,31.5
same,SPOT peptide array binding signal intensity,CaLsb1,3.5
same,SPOT peptide array binding signal intensity,CaLsb4,276
same,SPOT peptide array binding signal intensity,CaMyo5,7.5
same,SPOT peptide array binding signal intensity,CaNbp2,430
same,SPOT peptide array binding signal intensity,CaRvs167,15.2
same,SPOT peptide array binding signal intensity,CaRvs167-3,55.5
same,SPOT peptide array binding signal intensity,CaSho1,1030
same,SPOT peptide array binding signal intensity,CaSla1-D1-D2,2240
same,SPOT peptide array binding signal intensity,CaSla1-D3,≤ 0
same,SPOT peptide array binding signal intensity,ScAbp1,261
same,SPOT peptide array binding signal intensity,ScBbc1,19.2
same,SPOT peptide array binding signal intensity,ScBem1-D1,54
same,SPOT peptide array binding signal intensity,ScBzz1-D1,25
same,SPOT peptide array binding signal intensity,ScBzz1-D2,27
same,SPOT peptide array binding signal intensity,ScCyk3,96
same,SPOT peptide array binding signal intensity,ScFus1,163
same,SPOT peptide array binding signal intensity,ScHof1,1.25
same,SPOT peptide array binding signal intensity,ScHse1,1360
same,SPOT peptide array binding signal intensity,ScLsb1,77
same,SPOT peptide array binding signal intensity,ScLsb2,6
same,SPOT peptide array binding signal intensity,ScLsb3,444
same,SPOT peptide array binding signal intensity,ScLsb4,21
same,SPOT peptide array binding signal intensity,ScMyo3,6.5
same,SPOT peptide array binding signal intensity,ScMyo5,≤ 0
same,SPOT peptide array binding signal intensity,ScNbp2,203
same,SPOT peptide array binding signal intensity,ScPex13,23.2
same,SPOT peptide array binding signal intensity,ScRvs167,18.7
same,SPOT peptide array binding signal intensity,ScSho1,5840
same,SPOT peptide array binding signal intensity,ScSla1-D1-D2,4460
same,SPOT peptide array binding signal intensity,ScSla1-D3,70.5
same,SPOT peptide array binding signal intensity,SpAbp1-D1,2040
same,SPOT peptide array binding signal intensity,SpBbc1,6.5
same,SPOT peptide array binding signal intensity,SpBzz1-D1,226
same,SPOT peptide array binding signal intensity,SpBzz1-D2,0.5
same,SPOT peptide array binding signal intensity,SpCyk3,5
same,SPOT peptide array binding signal intensity,SpHof1,2630
same,SPOT peptide array binding signal intensity,SpHof1-2,3020
same,SPOT peptide array binding signal intensity,SpHof1-3,1440
same,SPOT peptide array binding signal intensity,SpHse1,356
same,SPOT peptide array binding signal intensity,SpLsb1,0.5
same,SPOT peptide array binding signal intensity,SpLsb4,574
same,SPOT peptide array binding signal intensity,SpMyo1,15.2
same,SPOT peptide array binding signal intensity,SpNbp2,506
same,SPOT peptide array binding signal intensity,SpPex13,8.5
same,SPOT peptide array binding signal intensity,SpRvs167,72.5
same,SPOT peptide array binding signal intensity,SpSla1-D1-D2,1620
same,SPOT peptide array binding signal intensity,SpSla1-D3,15
